# From PubChem BioAssay AID1347421 (Sanford-Burnham Center for Chemical Genomics, 2020)
# Over roughly 1,500 compounds, “activity” has its median near 2; the lowest 2% begin near -18. Only a selection was taken, and the lowest values are over-represented in it overall. Activity calls are given as the source filed them.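 The calls were made as follows: active = inhibition of at least 40% at 10 µM; inconclusive = no clear call, values can overlap the other calls; inactive = the rest.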
# Target: Sulfhydryl oxidase 1 (Homo sapiens) (UniProt O00391)
# Experiment: human QSOX1 sulfhydryl oxidase inhibition – biochemical, ROS-Glo luminescence, single concentration, confirmation (AID 1347421);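 also: 0% = DMSO wells with enzyme and 100% = wells lacking QSOX1 enzyme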
# Conditions: recombinant hQSOX1, RNase A substrate, ROS-Glo H2O2 luminescence; at 10 µM
# Chain of Sulfhydryl oxidase 1 (Homo sapiens) (O00391 whole entry, looked up): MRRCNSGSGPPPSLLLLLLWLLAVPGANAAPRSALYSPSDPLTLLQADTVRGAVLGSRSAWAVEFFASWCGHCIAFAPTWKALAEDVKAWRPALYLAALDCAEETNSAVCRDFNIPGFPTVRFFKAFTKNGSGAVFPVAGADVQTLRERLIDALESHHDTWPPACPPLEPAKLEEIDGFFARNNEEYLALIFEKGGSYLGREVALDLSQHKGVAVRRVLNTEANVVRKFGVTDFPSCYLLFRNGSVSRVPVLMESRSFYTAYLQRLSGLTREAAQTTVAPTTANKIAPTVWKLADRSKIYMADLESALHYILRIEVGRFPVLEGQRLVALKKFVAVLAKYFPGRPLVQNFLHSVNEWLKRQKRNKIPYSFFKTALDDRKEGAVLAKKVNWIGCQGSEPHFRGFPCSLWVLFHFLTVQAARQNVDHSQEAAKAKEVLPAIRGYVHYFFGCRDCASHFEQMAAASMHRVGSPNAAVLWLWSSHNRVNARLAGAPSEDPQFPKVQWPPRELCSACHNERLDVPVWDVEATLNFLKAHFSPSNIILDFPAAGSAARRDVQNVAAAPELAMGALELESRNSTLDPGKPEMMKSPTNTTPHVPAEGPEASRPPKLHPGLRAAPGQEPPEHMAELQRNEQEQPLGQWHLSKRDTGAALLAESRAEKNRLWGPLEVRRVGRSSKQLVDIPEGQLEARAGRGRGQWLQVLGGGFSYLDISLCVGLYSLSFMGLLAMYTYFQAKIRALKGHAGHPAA
row,Compound,activity
1,Cc1ccc(NC(=O)CN2CCc3ccccc3C2)cc1,-21.7% (inactive)
2,O=C(NCc1ccc2c(c1)OCO2)C1CCC(=O)N(CCc2cccc(F)c2)C1 (stereo not given),-2% (inactive)
3,O=C1CCCN1CCCNCc1cccc(OCC(O)CN2CCCCCC2)c1 (stereo not given),5.6%
4,Cn1ccnc1C1CCCCN1Cc1c(C(=O)N2CCCCCCC2)nc2sccn12 (stereo not given),10.8%
5,CCOC(=O)C1(CCCc2ccccc2)CCN(C(=O)CCn2cnnn2)CC1,0.6%
6,CC(=O)Nc1cccc(C(=O)N2CCN(c3ccccc3)CC2)c1,5.9%
7,COC(=O)c1ccc(CNC(=O)CC2C(=O)NCCN2Cc2cccs2)cc1 (stereo not given),2.8%
8,COc1cc(C)nc(NC(=O)Nc2cccc(Cl)c2)n1,-2.3% (inactive)
9,COc1cc(C(=O)NC2CCCCC2)ccc1OC1CCN(C(C)=O)CC1,3.4%
10,C=CCNC(=O)CCc1ccc(S(=O)(=O)NC)cc1,-11.4% (inactive)
11,Cc1ccc(C(=O)N2CCC3(CCCN(Cc4ccc(F)c(F)c4)C3=O)C2)cn1 (stereo not given),3.9%
12,C=CCC(=O)N(CCOC)CC1CCCN(C2Cc3ccccc3C2)C1 (stereo not given),6.2%
13,FC(F)(F)c1cc(-c2ccco2)nc(NCc2cccs2)n1,-4.8% (inactive)
14,CS(=O)(=O)N(CC(=O)N1CCCC1)Cc1ccc(F)cc1,-19.7% (inactive)
15,O=C(c1ccc(-c2ccccc2)c(F)c1)C1CCCN(C(=O)CCc2cnccn2)C1 (stereo not given),9.5%
16,COc1cc(CN2CC[C@@H](N3CCCCCC3)[C@H](O)C2)ccc1F,0.7%
17,COCc1ccc(C(=O)N2CCC(CCC(=O)NCc3cccnc3)CC2)o1,4.1%
18,NC(=O)C1CCCN(C(=O)Nc2ccc(F)cc2)C1 (stereo not given),-0.4% (inactive)
19,CCN(CC)S(=O)(=O)Cc1ccccc1Cl,-19.9% (inactive)
20,COCCCNc1nc2nonc2nc1N(C)CCN1CCOCC1,-1.4% (inactive)
21,O=C(CN1C(=O)CCNC1=O)N1CCC(OCc2ccccc2)CC1,2.9%
22,Cc1cc(Br)c(S(=O)(=O)NCc2ccncc2)cc1C,3.4%
23,FC(F)(F)c1cc(-c2ccco2)nc(N2CCCCC2)n1,-20.8% (inactive)
24,O=C(NCC(c1ccc(F)cc1)N1CCCC1)c1cn(CCN2CCOCC2)nn1 (stereo not given),2.4%
25,O=C(Nc1ccc(-c2nc3ccccc3[nH]2)cc1)c1ccccn1,5.8%

row,Compound,activity
1,COc1ccc(C2CC(=O)c3cnc(NC4CC4)nc3C2)cc1 (stereo not given),3.9%
2,COC1=C(OC)C=CC(c2nnn(C3CCNCC3)n2)=[C+]1,-20.6% (inactive)
3,CC(C)Cn1c(CN(C)Cc2ccco2)cnc1S(=O)(=O)CC1CCCO1 (stereo not given),4.1%
4,O=C(NC(=O)N1CCCC1)c1ccc(Cl)cc1,-2.8% (inactive)
5,NC(=O)COc1ccc(S(=O)(=O)N2CCOCC2)cc1,-13.3% (inactive)
6,CC(C)CCCC1CN(C(=O)CCC(N)=O)CCO1 (stereo not given),6.8%
7,COc1ccccc1CCN1CCC(CN(C)C(=O)c2cscn2)CC1,-1.8% (inactive)
8,O=C(c1ccc(-c2ccccc2)cc1)C1CCCN(C(=O)CN2C(=O)CSC2=O)C1 (stereo not given),5.7%
9,COc1ccc(N2CCN(C(=O)c3ccc(-n4cnnc4)cc3Cl)CC2)cc1,-13.7% (inactive)
10,CC(C)CCCC1CN(Cc2ncc[nH]2)CCO1 (stereo not given),5.8%
11,COC(=O)c1ccc(-c2noc(CN(C)CC3Cc4ccccc4O3)n2)cc1 (stereo not given),5.4%
12,CC(C)Oc1ccc(NC(=O)CCN2C(=O)c3ccccc3C2=O)cc1,0.6%
13,c1ccc(-c2nn3c(-c4cccs4)nnc3s2)nc1,-20.4% (inactive)
14,CC(C)NC(=O)C1CCN(C2CCN(C3CCSCC3)CC2)CC1,0.2%
15,CCN1CCN(c2ncc3c(n2)CC(c2ccc(OC)c(OC)c2)CC3=O)CC1 (stereo not given),-19% (inactive)
16,COc1ccc(CNCCCSC)cc1OCC(O)CN(C)C(C)C (stereo not given),3.5%
17,COc1ccc(OC2CCN(C(=O)C3CC3)CC2)c(C(=O)NCCCN2CCOCC2)c1,2%
18,CCN1CCCC1CNC(=O)CCC1CCN(Cc2cc(OC)c3c(c2)OCO3)CC1 (stereo not given),0.6%
19,O=C(O)c1ccc(S(=O)(=O)N2CCSCC2)cc1,-3% (inactive)
20,CC(C)(CO)NC(=O)CC(c1ccccc1)c1ccc(Cl)cc1 (stereo not given),0.5%
21,CCS(=O)(=O)c1ncc(CN(C)CC(O)c2ccccc2)n1Cc1ccccc1 (stereo not given),6.9%
22,Cc1cc(N2CCN(C(=O)c3cn(Cc4ccccc4F)nn3)CC2)cc(C)n1,2.1%
23,CN(CCc1ccccn1)C(=O)CCC1CCCN(C(=O)Cc2cccnc2)C1 (stereo not given),4.4%
24,CN(C)S(=O)(=O)c1cccc(S(C)(=O)=O)c1,8.2%
25,O=C(CSc1nnc(-c2ccco2)o1)Nc1ccc(Br)cc1,2.3%

row,Compound,activity
1,Cc1cc(CNCc2cccc(OCC(O)CN3CCCCCC3)c2)on1 (stereo not given),-2.7% (inactive)
2,CCCCNC(=O)N1CCN(Cc2ccccc2Cl)CC1,-7% (inactive)
3,COc1ccc(N2CCN(C(=O)c3cccc(-n4cnnc4)c3)CC2)cc1,-22.3% (inactive)
4,CCCn1c(=O)c2c(nc3n2CCN3Cc2ccco2)n(C)c1=O,-9.9% (inactive)
5,O=C(CC1C(=O)NCCN1Cc1cccnc1)NCCCn1ccc2ccccc21 (stereo not given),3.3%
6,C=CCC1(CC=C)CCCN1C(=O)c1cn(CC2COc3ccccc3O2)nn1 (stereo not given),-0.3% (inactive)
7,O=C(CCc1ccncc1)N1CCOC(Cc2ccccc2Cl)C1 (stereo not given),3.1%
8,CCOC(=O)c1nc(-c2ccc(F)cc2)no1,-21.6% (inactive)
9,CN1CCCCCC1C(=O)NCc1cccnc1N1CCN(c2ccccn2)CC1 (stereo not given),-5.2% (inactive)
10,Cc1ccc(S(=O)(=O)c2ncsc2Cl)cc1,0.6%
11,CCN(CC)CC(=O)N1CCOC(Cc2ccccc2Cl)C1 (stereo not given),2.5%
12,COc1ccc(-c2noc(CN3CCC(C)CC3)n2)cc1OC,-16% (inactive)
13,COc1ccc(C2CC(=O)c3cn[nH]c3C2)cc1 (stereo not given),-17.7% (inactive)
14,O=C(Nc1n[nH]c(C2CCCCC2)n1)N1CCOC2(CCCC2)C1,1%
15,CC(C)Oc1cccc(C(=O)Nc2ncn[nH]2)c1,-3.3% (inactive)
16,COCCN1CCCC(O)(CN2CCCCCC2)C1=O (stereo not given),10.4%
17,Cc1noc(C)c1CC(=O)N1CCCC(CCC(=O)N(C)CCc2ccccn2)C1 (stereo not given),5.3%
18,COc1ccccc1/C=C/CN1CCNC(=O)C1CC(=O)NCCOc1cccnc1 (stereo not given),-2% (inactive)
19,COc1ccc2oc3nc(=O)c4ccccc4c-3cc2c1,-123% (inactive)
20,CN(C)S(=O)(=O)c1ccc(CCC(=O)N2CCOCC2)cc1,1.9%
21,COc1ccccc1Oc1ncccc1CNCC1CCOC1 (stereo not given),2.6%
22,CCN1CCCC1CN(CC1CCN(CCOC)CC1)C(=O)CCc1ccc(=O)[nH]n1 (stereo not given),6.9%
23,CC(C)Cc1ccc(CN2CCCC(NC3CCN(C)CC3)C2)cc1 (stereo not given),-2.5% (inactive)
24,COc1ccc(S(=O)(=O)N2CCCC(C(=O)NC3CC3)C2)cc1OC (stereo not given),-18.9% (inactive)
25,CS(=O)(=O)c1ncc(CO)n1Cc1ccccc1,-4.5% (inactive)

row,Compound,activity
1,O=C(c1cc(S(=O)(=O)N2CCOCC2)c(Cl)cc1Cl)N1CCSCC1,-18.4% (inactive)
2,CCC(=O)Oc1ccc(-c2nc(-c3cccc(OC)c3)no2)cc1,86.9% (active)
3,O=C(CN1CCCCCC1)Nc1ccc(Cl)cc1,-10% (inactive)
4,Cc1ccccc1C(=O)Nc1ccccc1C(=O)N(C)C,-20% (inactive)
5,Cc1cc(C)c(S(=O)(=O)Nc2ncn[nH]2)c(C)c1,-18.4% (inactive)
6,COc1cccc(-c2n[nH]c3c2CN(CCc2ccccc2)CC3)c1,5.1%
7,O=C(CCc1ccsc1)N1CCOC(Cc2ccccc2Cl)C1 (stereo not given),20.5%
8,Fc1ccccc1-c1noc2c1CN(Cc1ccc3c(c1)OCCO3)CC2,-4.5% (inactive)
9,Cc1ccccc1CC(=O)NCC(C)C,-16% (inactive)
10,C=C(C)CN(CC)C(=O)c1cc(COc2ccc(-n3cncn3)cc2)on1,9.4%
11,COc1ccc(CNCCCN2CCOCC2)cc1OCC(O)CN1CCCC1 (stereo not given),4.6%
12,OCC1CCN(C2CCCN(Cc3cccc(OC4CCCC4)c3)C2)CC1 (stereo not given),7%
13,Cc1occc1C(=O)Nc1ccc([N+](=O)[O-])cn1,17.1%
14,Cc1oc(-c2ccccc2Cl)nc1CN(Cc1cnn(C)c1)C(C)C,5.9%
15,O=C(c1cc2ccccc2oc1=O)N1CCOC(CC2CCCCC2)C1 (stereo not given),0.4%
16,CCn1cc(-c2nc(-c3ccccn3)no2)cn1,44.4% (active)
17,NCc1ccccc1SC1=[C+]C=C[C+]=C1CN1CCOCC1,-11.3% (inactive)
18,Fc1ccc(C2(c3noc(-c4cn[nH]c4)n3)CCOC2)cc1 (stereo not given),2.1%
19,CN(C)CCC1CN(Cc2cnc(-c3ccccc3)s2)CCO1 (stereo not given),-0.6% (inactive)
20,CCSCCn1ncc(N2CCNCC2)cc1=O,1.4%
21,O=C(Nc1ccccc1C(=O)NC1CC1)c1ccccc1Cl,11.7%
22,CN(C)CCC1CN(C(=O)CSc2ccccc2)CCO1 (stereo not given),4.2%
23,COc1cccc(CNCc2ccc(F)cc2)c1,-17.7% (inactive)
24,COCCN1C(=O)C(=O)/C(=C(\O)c2ccc(OC)cc2C)C1c1cccnc1 (stereo not given),-3% (inactive)
25,c1ccc(-c2nn3c(-c4ccco4)nnc3s2)nc1,-4.2% (inactive)

row,Compound,activity
1,CC(C)(C)C1(c2ccccc2)NC(=O)N(CC(=O)N2CCCCC2)C1=O (stereo not given),-23.9% (inactive)
2,COCC(=O)Nc1ccc(S(=O)(=O)N2CCCC(C)C2)cc1 (stereo not given),7.5%
3,O=C(Cn1nnc(-c2cccs2)n1)NCCC1=CCCCC1,-7.9% (inactive)
4,COc1ccc(OC)c(-c2nc(CN3CCN(C(=O)c4ccco4)CC3)c(C)o2)c1,-4% (inactive)
5,CN(CCc1ccccn1)[C@@H]1CCN(Cc2ccc(C#CCO)s2)C[C@H]1O,4.2%
6,O=C(CCC1CCCN(C/C=C/c2ccc(F)cc2)C1)N1CCCC1 (stereo not given),-1.2% (inactive)
7,O=C(/C=C/c1cccnc1)N1CCCC(N2CCN(c3ccc(F)cc3)CC2)C1 (stereo not given),1%
8,COC(=O)CCCNC(=O)C1CCC(=O)N(Cc2ccccc2OC)C1 (stereo not given),1.6%
9,CSc1ncc(CN2CCCC(CO)(CCOc3ccccc3)C2)cn1 (stereo not given),10.5%
10,COc1cccc(NC(=O)CCC2CCN(C(=O)CCc3cnccn3)CC2)c1,-0.4% (inactive)
11,COc1ccccc1C(=O)C1CCCN(Cc2ccc(OCCO)cc2)C1 (stereo not given),1.5%
12,Cc1cccc(N2CCN(CC(=O)Nc3ccc(S(N)(=O)=O)cc3)CC2)c1C,-11.2% (inactive)
13,Cc1nc(-c2ccc(CN3CCC(CCn4cccn4)CC3)cc2)[nH]c(=O)c1F,7.1%
14,O=C1CCC(C(=O)N2CCC(Oc3cccc(F)c3)CC2)CN1CCc1ccccn1 (stereo not given),0.7%
15,c1ccc(Cc2nn3c(-c4cccs4)nnc3s2)cc1,-5.3% (inactive)
16,Cc1occc1-c1nnc2n1N=C(c1ccccc1)CS2,-19.7% (inactive)
17,CCN(CC)C(=O)NCc1ccccn1,-15.1% (inactive)
18,CCOC(=O)c1cccc(CSc2n[nH]c(N)n2)c1,-1.9% (inactive)
19,COc1ccc(S(=O)(=O)N2CCCC2)cc1N(C)S(C)(=O)=O,-11% (inactive)
20,NC(=O)C1(N2CCCCC2)CCN(C(=O)C2CCC(=O)N(C3CCCC3)C2)CC1 (stereo not given),5.6%
21,Cc1ccccc1C(=O)Nc1c(Cl)ccc2nsnc12,0.9%
22,CCN(CC)C(=O)NCc1ccc2c(c1)OCO2,-18.4% (inactive)
23,Cc1cc(S(=O)(=O)n2ccnc2)c(C)c(C)c1C,-0.1% (inactive)
24,COc1ccc(C(C)N(C)Cc2nc(-c3ccc(OC)cc3OC)oc2C)cc1 (stereo not given),5.7%
25,O=c1c2ccccc2nc(NCCO)n1Cc1ccccc1,-20.3% (inactive)
